Common to all, as to test: NCI-60 one-dose screen, 48 h (100 = growth as untreated, 0 = no growth, -100 = all killed)
The subject of one test is NCI-H226 lung. The note with it: 10 µM.
In the next test the test system is NCI-H322M lung. To be noted: 10 µM.
For another test, the system named is HOP-62 NSCLC. To be noted: 10 µM.
Another test concerns NCI-H460 lung. To be noted: 10 µM.
A further test deals with NCI-H522 lung. To be noted: 10 µM.
Another test has as its system COLO 205 colon. To be noted: 10 µM.
A further test has as its system DU-145 prostate. To be noted: 10 µM.
The next test deals with SF-268 CNS. The note with it: 10 µM.
The next test has as its system SF-295 CNS. The note with it: 10 µM.
For a further test, the system named is SF-539 CNS. The note with it: 10 µM.
The test system of the next test is UACC-257 melanoma. To be noted: 10 µM.
Another test concerns M14 melanoma. To be noted: 10 µM.
The test system of the next test is HCT-15 colon. The note with it: 10 µM.
The subject of another test is HT29 colon. To be noted: 10 µM.
The next test has as its system SNB-19 CNS. To be noted: 10 µM.
The next test has as its system U251 CNS. To be noted: 10 µM.
A further test deals with SK-MEL-5 melanoma. To be noted: 10 µM.
The next test deals with UACC-62 melanoma. To be noted: 10 µM.
In a further test the test system is SK-MEL-2 melanoma. To be noted: 10 µM.
A further test relates to HL-60(TB) leukemia. The note with it: 10 µM unless noted.

SMILES strings stand for the structures. About 83,000 compounds went through this panel and 20% of them were active in at least one assay; those are over-represented in the sample as a whole.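 For each line, cells grew in 96-well plates with the test compound present at a single concentration for 48 hours.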 Unmarked numbers belong to inactive results. Active and inactive are the calls of the source. How the source made its calls: active means growth percent below 10; inactive means the rest.

As to `CC(C)C[C@H](NC(=O)CNC(=O)C[C@H]1O[C@@H]2OC3(C)CC[C@H]4[C@H](C)CC[C@@H]([C@H]1C)[C@@]24OO3)B(O)O`, the growth is -22.4% (active) in the test with NCI-H226 lung; 51.6% in the test with NCI-H322M lung; -17% (active) in the test with HOP-62 NSCLC; 13.6% in the test with NCI-H460 lung; -73.8% (active) in the test on NCI-H522 lung; 17.8% in the test on COLO 205 colon. Besides, the growth in the test on DU-145 prostate is 42.3%; with SF-268 CNS, 17.4%; in the test with SF-295 CNS, -63.6% (active); in the test on SF-539 CNS, -93.3% (active); in the test with UACC-257 melanoma, -56.9% (active); with M14 melanoma, -43.8% (active). The growth with HCT-15 colon was 22.7%; with HT29 colon, -56% (active); in the test with SNB-19 CNS, 27.4%; in the test with U251 CNS it was 13.7%; with SK-MEL-5 melanoma, -90.2% (active); in the test with UACC-62 melanoma it was -86.6% (active). The growth in the test on SK-MEL-2 melanoma was -57.3% (active); in the test with HL-60(TB) leukemia, 0.92% (active).
As for `O=C(/C=C/c1ccc(Br)cc1)c1nc2ccccc2n1Cc1ccc(Br)cc1`, the growth in the test with NCI-H226 lung was -70.1% (active); in the test with NCI-H322M lung it was 39%; with HOP-62 NSCLC, -22.1% (active); in the test with NCI-H460 lung, -14.4% (active); with NCI-H522 lung, -39.8% (active); in the test on COLO 205 colon, -39.8% (active). In addition, the growth in the test with DU-145 prostate is 17.9%; with SF-268 CNS, 29.9%; in the test with SF-295 CNS it was -34.9% (active); in the test on SF-539 CNS, -60.2% (active); in the test on UACC-257 melanoma it was -4.85% (active); in the test on M14 melanoma, -26.7% (active). Moreover, the growth in the test on HCT-15 colon was -68.4% (active); with HT29 colon it was -27.6% (active); in the test on SNB-19 CNS it was -66.9% (active); in the test on U251 CNS it was -86.3% (active); in the test on SK-MEL-5 melanoma, 1.54% (active); in the test with UACC-62 melanoma, -66.5% (active). For the same molecule, the growth is 2.53% (active) with SK-MEL-2 melanoma and -13.2% (active) with HL-60(TB) leukemia.
Take `CC1=C(COCCOC(=O)c2ccc(S(=O)(=O)F)cc2)C2=C(C)C3(CC3)[C@@](C)(O)C(=O)C2=C1`: the growth with NCI-H226 lung is -39.9% (active); in the test with NCI-H322M lung, -25.8% (active); in the test with HOP-62 NSCLC, -27.5% (active); with NCI-H460 lung it was 2.07% (active); in the test on NCI-H522 lung, -72.2% (active); in the test with COLO 205 colon it was -73% (active). Besides, the growth with DU-145 prostate was -3.95% (active); in the test with SF-268 CNS, 12.9%; in the test with SF-295 CNS, -11.8% (active); in the test with SF-539 CNS, -76.2% (active); with UACC-257 melanoma, -31.6% (active); with M14 melanoma, 11.1%. For the same molecule, the growth was -29.6% (active) in the test with HCT-15 colon; -28.5% (active) with HT29 colon; -10.6% (active) with SNB-19 CNS; 4.59% (active) in the test with U251 CNS; -92.1% (active) in the test with SK-MEL-5 melanoma; -88.5% (active) in the test with UACC-62 melanoma. For the same molecule, the growth in the test with SK-MEL-2 melanoma was -99.4% (active); with HL-60(TB) leukemia, -22.9% (active).
On to `C#CC[Se]C(=O)c1ccc2n[se]nc2c1`, for which the growth in the test with NCI-H226 lung is 23%; with NCI-H322M lung, 12%; in the test with HOP-62 NSCLC, 28.6%; in the test with NCI-H460 lung, 63.9%; in the test with NCI-H522 lung, 51.9%; with COLO 205 colon, 58.6%. In addition, the growth in the test on DU-145 prostate was 71.8%; with SF-268 CNS, 89.4%; in the test on SF-295 CNS, 25.4%; with SF-539 CNS, 40.3%; in the test with UACC-257 melanoma, 59.3%; with M14 melanoma, 54.9%. Also, the growth in the test on HCT-15 colon was 25.8%; with HT29 colon it was 39.6%; with SNB-19 CNS it was 79.9%; with U251 CNS, 73.2%; with SK-MEL-5 melanoma, 83.2%; with UACC-62 melanoma, 51.4%. Besides, the figures for the growth with SK-MEL-2 melanoma and in the test with HL-60(TB) leukemia were 104% and 1.82% (active), respectively.
With `COC(=O)c1ccc(-n2cc(CCCN(CCNc3ccnc4cc(Cl)ccc34)C(=O)CCC(=O)O[C@@H]3O[C@@H]4OC5(C)CC[C@H]6[C@H](C)CC[C@@H]([C@H]3C)[C@@]46OO5)nn2)cc1`, the growth was 48.4% in the test on NCI-H226 lung; 71% in the test on NCI-H322M lung; 64.5% in the test on HOP-62 NSCLC; 52.1% in the test with NCI-H460 lung; 7.38% (active) in the test with NCI-H522 lung; 14.8% with COLO 205 colon. In addition, the growth was 59.8% in the test with DU-145 prostate; 59.2% in the test on SF-268 CNS; 43.8% in the test on SF-295 CNS; 39% in the test on SF-539 CNS; 35% in the test on UACC-257 melanoma; 47.1% with M14 melanoma. Besides, the growth with HCT-15 colon is -4.92% (active); in the test on HT29 colon, 5.91% (active); in the test on SNB-19 CNS, 63.7%; in the test on U251 CNS it was 53.3%; in the test on SK-MEL-5 melanoma it was -70.1% (active); in the test on UACC-62 melanoma, 36.8%. Further, the growth in the test with SK-MEL-2 melanoma is 29.4%; in the test on HL-60(TB) leukemia, -30.7% (active).
As to `CC[C@]12C=CCN3CC[C@@]4(c5ccc(OC)cc5N(C)[C@H]4[C@@](O)(C(=O)OC)[C@@H]1OC(=O)CCCC[P+](c1ccc(OC)cc1)(c1ccc(OC)cc1)c1ccc(OC)cc1)[C@@H]32`, the growth with NCI-H226 lung is -63.6% (active); with NCI-H322M lung, -89.6% (active); in the test with HOP-62 NSCLC, -80.8% (active); in the test with NCI-H460 lung, -87% (active); with NCI-H522 lung, -81.9% (active); in the test with COLO 205 colon, -64.9% (active). Further, the growth in the test on DU-145 prostate is -58.2% (active); in the test with SF-268 CNS it was -38.1% (active); with SF-295 CNS it was -93.6% (active); with SF-539 CNS it was -97.4% (active); in the test on UACC-257 melanoma, -93.4% (active); with M14 melanoma, -89.8% (active). Besides, the growth in the test on HCT-15 colon is -5.69% (active); in the test on HT29 colon it was -63.1% (active); in the test on SNB-19 CNS it was -95.7% (active); in the test with U251 CNS, -95.9% (active); with SK-MEL-5 melanoma, -97% (active); with UACC-62 melanoma it was -95.2% (active). Moreover, the growth in the test with SK-MEL-2 melanoma is -91.4% (active); in the test on HL-60(TB) leukemia it was -45.2% (active).
Consider `COCCOCCOCCOc1ccc(-n2cc(-c3ccc(O[C@H]4O[C@@H]5OC6(C)CC[C@H]7[C@H](C)CC[C@@H]([C@H]4C)[C@@]57OO6)cc3)nn2)cc1`, for which the growth was 79.7% in the test on NCI-H226 lung; 86.1% in the test on NCI-H322M lung; 73.6% in the test on HOP-62 NSCLC; 70.6% with NCI-H460 lung; -21.3% (active) in the test with NCI-H522 lung; -11.4% (active) in the test on COLO 205 colon. Further, the growth in the test on DU-145 prostate is 42.6%; with SF-268 CNS, 59%; with SF-295 CNS, 40.4%; with SF-539 CNS, 47.6%; with UACC-257 melanoma it was 39.7%; with M14 melanoma, 32%. For the same molecule, the growth is 12.7% in the test on HCT-15 colon; 48.1% in the test on HT29 colon; 64% in the test on SNB-19 CNS; 73% in the test with U251 CNS; -24.4% (active) in the test with SK-MEL-5 melanoma; 37.3% in the test on UACC-62 melanoma. Besides, the growth was 16.8% with SK-MEL-2 melanoma and 10.1% with HL-60(TB) leukemia.

The record behind these values is PubChem BioAssay (NCI).
